Experimental data as given in PubChem BioAssay AID504941 (Broad Institute, 2011).
Screen size: about 1,200 compounds; about 170 (14%) were called active. How the calls were made is not given here. These entries were drawn from the full list. Entries with a potency or affinity are not part of this list.

Assay: E. coli Tat export inhibitors, dose response, cherry-pick, set 2, plate reader (AID 504941)
Settings: E. coli Tat transport reporter; series mostly up to 38 µM

outcome, inactive:
CCCCCCc1ccc(N2C[C@H](Cc3ccccc3)[C@@H](CC(=O)NCc3ccc(OC)cc3)C2=O)cc1
CCCOc1cc(C)c(S(=O)(=O)N2CCN(C)CC2)cc1C
COc1ccc(OC)c(S(=O)(=O)NCCc2ccccc2)c1
COc1ccc(S(=O)(=O)NCc2ccco2)c2ccccc12
COC(=O)C1=CN(C(C)C)C=C(C(=O)OC)C1c1cccc(OC)c1
COc1ccc(N2C(=O)C3C4C=CC(C4)C3C2=O)nn1 (stereo not drawn)
CCNC(=O)c1ccc(NS(=O)(=O)c2ccccc2)cc1
Cc1ccc(-c2cc(C(=O)OCC(=O)N(C)c3c(N)n(Cc4ccccc4)c(=O)[nH]c3=O)c3ccccc3n2)o1
N#CC1=C2SCC(O)(c3ccccc3)N2C(=O)CC1c1ccccc1F (stereo not drawn)
COc1cc(NC(=O)C2CC(=O)NC3=C2C(=O)CC(C)(C)C3)c(OC)cc1Cl (stereo not drawn)
Cn1c(C(=O)NCc2cccs2)cc2c(=O)n(C)c3ccccc3c21
COC(C(=O)Nc1ccnn1C1CCN(Cc2ccc(C)o2)CC1)c1ccccc1 (stereo not drawn)
O=C(c1n[nH]c2ccccc12)N1CCOCC1
O=C(CSc1cccc[n+]1[O-])Nc1ccccc1C(F)(F)F
C/C(Cn1nnc([N+](=O)[O-])n1)=N\NC(=O)c1ccc(O)cc1O
CC1CCCCN1S(=O)(=O)c1ccc(NC(=O)c2ccco2)cc1 (stereo not drawn)
CCn1c(C)nc2cc(C(=O)N/N=C/c3ccc(OC)c(O)c3)ccc21
COc1cccc(C2C(C(=O)OC(C)C)=C(C)Nc3ncnn32)c1 (stereo not drawn)
CCN(CC)S(=O)(=O)c1ccc(=O)n(CC(=O)N2Cc3ccccc3CC2C(N)=O)c1 (stereo not drawn)
CC(Sc1nc2ccccc2c(=O)n1C)C(=O)NC1CCCCC1C (stereo not drawn)
Cc1nn(Cc2ccccc2Cl)c(C)c1NC(=O)c1ccn(C)n1
Cn1c(=O)oc2cc(S(=O)(=O)NCCN3CCCCCC3)ccc21
CC(C)Sc1nc2c(c(=O)[nH]c(=O)n2C)n1CCc1ccccc1
CCOCCOc1nc2c(c(=O)n(C)c(=O)n2C)n1Cc1ccc(C)cc1
CCn1c(SCC(=O)Nc2ccc(OC)cc2)nc2c1c(=O)n(C)c(=O)n2C
CN(C)c1nc(NCc2ccccc2)nc(SCC(N)=O)n1
O=C(CN1CCN(c2ccccc2)CC1)N1N=CCC1c1ccccc1 (stereo not drawn)
Cn1c(-c2ccccc2)cnc1N
Cc1nc2ccccc2c(=O)n1CCCO
Cc1c(OCC(=O)NCCCN2CCOCC2)ccc2c1oc(=O)c1ccccc12
CC(Sc1ccsc1[N+](=O)[O-])C(=O)N1CCN(c2ccccn2)CC1 (stereo not drawn)
N#Cc1ccccc1S(=O)(=O)N1CCN(CC(=O)Nc2ccnn2C2CCCC2)CC1
CCN(CC)C(=O)CSc1nc2ccccc2o1
COC(=O)c1ccc(C2CC(=O)Nc3cc(OC)c(OC)cc32)cc1 (stereo not drawn)
Cc1ccc(S(=O)(=O)N2CCOCC2)cc1NC(=O)c1cc2ccccc2oc1=O
Cc1ccc(NC(=O)/C(=C/c2cccc([N+](=O)[O-])c2)NC(=O)C2CCCCC2)c(C)c1
COc1ccc(CN2CSC(=S)N(Cc3ccccc3)C2)cc1
Nc1cc(N)nc(SCc2ccc(Cl)cc2)n1
O=C(CCCCCNC(=O)c1ccccc1)C[N+](=O)[O-]
COCCCNc1nc2c(c(=O)[nH]c(=O)n2C)n1CC(O)COc1cccc(C)c1 (stereo not drawn)
COc1ccc(NC(=O)c2ccc(Oc3ncccn3)cc2)cc1
Cn1c(N)c(C(=O)COC(=O)CCCN2C(=O)c3ccccc3C2=O)c(=O)n(C)c1=O
O=C(CN1CCN(c2ccccc2F)CC1)NC(=O)NCc1ccccc1
COc1ccc(-c2cc(C(F)(F)F)c3c(n2)sc2c(O)cc(=O)[nH]c23)c(OC)c1
Nc1ccccc1S(=O)(=O)NC1=NCCCCC1
CC1CCN(C(=O)c2[nH]cnc2C(=O)N[C@@H](C)C(=O)OC(C)(C)C)CC1
CC(C)(C)OC(=O)NCC(=O)N1CCC(C(=O)O)CC1
O=C(NCc1ccccc1)c1nc[nH]c1C(=O)N1CCN(c2ccccc2)CC1
CC(=O)Nc1ccc(NS(=O)(=O)c2ccc3ccccc3c2)cc1
CCc1ccc(N2CC34C=CC(O3)C(C(=O)OC(C)C)C4C2=O)cc1 (stereo not drawn)
COc1ccc(N=Cc2nc(-c3ccccc3)oc2OC(=O)c2ccccc2)cc1
COC(=O)c1c(NC(=O)C(=O)NCCCN2CCOCC2)sc2c1CCCC2
Cc1nn2c(SCC(=O)c3cccs3)cc(C(C)(C)C)nc2c1-c1ccccc1
CC(C)(C)c1ccc(C(=O)n2cnc3ccccc32)cc1
O=C(O)c1ccc(NS(=O)(=O)c2cc(C(=O)O)ccc2Br)cc1
Cc1ccc(CNC(=O)C2CCCN2C(=O)Nc2ccccc2)cc1 (stereo not drawn)
O=C(O)C1CCCCN1S(=O)(=O)c1ccc(Cl)s1 (stereo not drawn)
Cc1ccc(-n2nnnc2-c2cnc3cc4c(cc3c2C)OCO4)cc1
Cc1ccc2nc(NNC(=O)c3ccc(S(=O)(=O)N4CCc5ccccc5C4)cc3)sc2c1
O=C(CSc1nnc(-c2ccccc2)n1C1CCCCC1)N1CCCC1
Cc1ccnc(NS(=O)(=O)c2ccc(NS(=O)(=O)c3ccccc3)cc2)n1
O=C(CN(Cc1ccco1)C(=O)c1ccccc1F)Nc1ccccc1C(F)(F)F
CCc1cccc2c1NC(=O)C2(O)N1CCCC(C)C1 (stereo not drawn)
COc1cccc(C(=O)Nc2cc([N+](=O)[O-])ccc2N2CCN(C)CC2)c1
Cc1cccc(NC(=O)CN(c2ccc(F)cc2)S(C)(=O)=O)c1
CS(=O)(=O)N(CC(=O)NC1CCCC1)c1cccc(F)c1
COC(CN(C)C(=O)C1CCCN(S(=O)(=O)c2ccc3c(c2)oc(=O)n3C)C1)OC (stereo not drawn)
CCOC(=O)c1c(NC(NC(C)=O)C(Cl)(Cl)Cl)sc(C(C)=O)c1C (stereo not drawn)
